Compound activity deposited in PubChem by National Center for Advancing Translational Sciences (NCATS).
EPAC1 agonist: human EPAC1 agonism, validation | EPAC1 Rap1b BODIPY-GDP exchange, fluorescence | Potency, µM, without a hit: max response, positive = active, most hits filed as activators | 16,000 compounds, 1% hits; also: nearly all actives have a fitted effect of over 70% in size
EPAC2 antag: validation of human EPAC2 antagonists. Q8WZA2. EPAC2 Rap1B BODIPY-GDP exchange, fluorescence. Potency, µM (highest dose often 112 µM), for inactives: top-dose activity, negative = inhibition, actives largely listed as inhibitors. 16,000 compounds, 1.7% hits. AID 1645886;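 also: 100% = activation by cAMP agonist control; nearly all actives have a fitted effect of over 40% in size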
Target sequence (Q8WZA2 whole entry, looked up): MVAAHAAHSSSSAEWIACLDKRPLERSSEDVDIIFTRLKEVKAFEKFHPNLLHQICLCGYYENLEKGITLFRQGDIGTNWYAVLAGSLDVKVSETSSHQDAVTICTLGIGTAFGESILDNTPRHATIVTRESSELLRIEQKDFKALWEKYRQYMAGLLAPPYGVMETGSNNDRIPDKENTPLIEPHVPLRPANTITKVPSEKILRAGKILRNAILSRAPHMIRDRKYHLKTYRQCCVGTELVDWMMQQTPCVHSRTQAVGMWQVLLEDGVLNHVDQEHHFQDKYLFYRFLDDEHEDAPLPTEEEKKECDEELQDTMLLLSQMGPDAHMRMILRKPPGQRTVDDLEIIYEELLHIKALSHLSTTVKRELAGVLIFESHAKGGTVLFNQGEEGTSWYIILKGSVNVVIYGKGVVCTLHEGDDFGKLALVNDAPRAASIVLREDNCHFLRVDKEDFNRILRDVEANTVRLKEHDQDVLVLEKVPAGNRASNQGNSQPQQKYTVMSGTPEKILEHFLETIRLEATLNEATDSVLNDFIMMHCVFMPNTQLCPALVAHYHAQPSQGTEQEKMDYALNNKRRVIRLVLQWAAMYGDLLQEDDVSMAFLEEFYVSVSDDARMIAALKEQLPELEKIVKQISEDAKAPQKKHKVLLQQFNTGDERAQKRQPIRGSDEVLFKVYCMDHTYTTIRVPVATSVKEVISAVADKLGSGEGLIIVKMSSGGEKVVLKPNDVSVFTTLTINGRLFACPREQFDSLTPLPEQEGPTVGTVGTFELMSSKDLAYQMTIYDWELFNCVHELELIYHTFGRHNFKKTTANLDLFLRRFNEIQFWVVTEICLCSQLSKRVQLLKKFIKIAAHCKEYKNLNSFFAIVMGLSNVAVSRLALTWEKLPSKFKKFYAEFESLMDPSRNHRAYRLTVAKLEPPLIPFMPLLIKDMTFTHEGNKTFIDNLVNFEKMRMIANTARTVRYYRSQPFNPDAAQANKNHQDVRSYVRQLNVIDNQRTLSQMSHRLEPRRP
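Normalized against a 6.5 mM cAMP agonist control, compounds were tested on 100 nM EPAC2 exchanging Rap1B-bound BODIPY-GDP (250 nM) for 50 uM GDP. Fluorescence drop (ex 480, em 540 nm) was tracked at room temperature over 30 min at 5-min intervals.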
An asterisk follows results filed as active; i = inactive; ? = inconclusive; ! = a repeat was not active; [ ] = dose if it differs, or a comment. Sampled rows, rich in hits. Any-hit rate of the full collection: about 2.9%. Calls follow the shape of the dose curve; as a rule, active = well fitted curve in the direction sought with a large enough effect; inconclusive = small, poorly fitted or top-dose-only effect, or another doubt; inactive = no such curve, though single readings can be large; an effect the other way counts as inactive or inconclusive. Unless noted, % is scaled to controls: 0 for no effect and ±100 for the full control effect; potency is read from the fitted curve at half-maximal effect.

SMILES	EPAC1 agonist	EPAC2 antag
O=C(c1cnccn1)N1CCC[C@@]2(CCN(c3ccccc3)C2)C1	-44%	-18%
COc1cc(O)c2c(=O)cc(C)oc2c1CC=C(C)C	?	32µM*
COc1ccc(-n2c(=O)c(-c3cccs3)nc3cnc(Nc4ccccc4)nc32)cc1	?	12%
Cc1ccc2ccccc2n1	-63%	10%
COc1ccc(-c2nc3cnc(N(C)C)nc3n(-c3ccccc3)c2=O)cc1	-94%	30%
O=c1c(CCc2ccccc2)nc2cnc(N3CCOCC3)nc2n1Cc1cccs1	-1%	0%
CC1=C(CC(=O)O)c2cc(F)ccc2/C1=C\c1ccc(S(C)(=O)=O)cc1	9%	16%
COc1cc2c(cc1OC)-c1cc(=Nc3c(C)cc(C)cc3C)n(C)c(=O)n1CC2	?	14µM*!
COc1ccc(-c2nc3cnc(Oc4ccccc4)nc3n(CCC#N)c2=O)cc1	?	-28%
CN1CCN(c2ncc3nc(-c4cccs4)c(=O)n(CCc4ccccc4)c3n2)CC1	112µM*	46%
CCN1CCCC1CNC(=O)c1cnn(-c2nccc(-c3cccs3)n2)c1C(C)C (stereo unspecified)	10%	?
CC[C@H]1OC(=O)[C@H](C)[C@@H](O[C@H]2C[C@@](C)(OC)[C@@H](O)[C@H](C)O2)[C@H](C)[C@@H](O[C@@H]2O[C@H](C)C[C@H](N(C)C)[C@H]2O)[C@](C)(O)C[C@@H](C)[C@@H]2N[C@@H](COCCOC)O[C@@H]([C@H]2C)[C@]1(C)O	-30%	15%
Cc1cc(O)c2c(c1)O[C@@]1(C)CC[C@H]3C(C)(C)CCCC34CO[C@@H]2[C@H]41 (stereo partly specified)	-17%	?
O=c1c(-c2cccs2)nc2cnc(N3CCNCC3)nc2n1Cc1cccs1	?	56µM*
COc1ccc(C(=O)N2CCC3(CC2)CN(c2ccncc2)C3)cc1	100µM*	-30%
Cn1nccc1C(=O)NCC1CCC2(CCN(Cc3ccc(-c4ccc(Cl)cc4)o3)CC2)O1 (stereo unspecified)	-4%	-10%
COC(=O)C1CCCCN1Cc1ccc2c(c1)CN(Cc1cnn(-c3ccccc3)c1)CCO2 (stereo unspecified)	-6%	-2%
COCCn1c(=O)c(-c2cccs2)nc2cnc(N3CCOCC3)nc21	112µM*	15%
Cc1cc(C)c2c(C)ccnc2c1	26%	-4%
C=C1C[C@]23C[C@@]1(O)CC[C@H]2[C@@]12C=C[C@H](O)[C@@](C)(C(=O)O1)[C@H]2[C@@H]3C(=O)O	45µM*	-43%[56.6 µM]
COC(=O)C1=C(C)NC(C)=C([N+](=O)[O-])[C@H]1c1ccccc1C(F)(F)F	-15%	50µM*
CCOC(=O)/C=C/c1ccc2oc3ccccc3c(=O)c2c1	-1%	-15%
CC[C@H](C)[C@H]1O[C@]2(CC[C@@H]1C)C[C@@H]1C[C@@H](C/C=C(\C)[C@@H](O[C@H]3C[C@H](OC)[C@@H](O[C@H]4C[C@H](OC)[C@@H](O)[C@H](C)O4)[C@H](C)O3)[C@@H](C)/C=C/C=C3\CO[C@@H]4[C@H](O)C(C)=C[C@@H](C(=O)O1)[C@]34O)O2	-58%	-16%
CCOC(=O)CCC(=O)O[C@H]1[C@H](O[C@@H]2[C@@H](C)[C@H](O[C@H]3C[C@@](C)(OC)[C@@H](O)[C@H](C)O3)[C@@H](C)C(=O)O[C@H](CC)[C@@](C)(O)[C@H](O)[C@@H](C)C(=O)[C@H](C)C[C@@]2(C)O)O[C@H](C)C[C@@H]1N(C)C	-3%	-14%
COCc1ccc(C(=O)N2CCOc3ccc(CN4CCN(c5ccc(F)cc5)CC4)cc3C2)o1	-12%	-8%
SMILES	EPAC1 agonist	EPAC2 antag
CC(C)(C)C1(O)CCN2CC3c4ccccc4CCc4cccc(c43)C2C1 (stereo unspecified)	9%	-11%
O=c1cc(-c2cc(O)c(O)c(O)c2)oc2cc(O)cc(O)c12	-40%	?
CO[C@H]1[C@H](NC(=O)c2ccsc2)c2ccccc2C12CCN(Cc1cc(Cl)ccc1O)CC2	7%	-2%
CN1CCN(CCCN2c3ccccc3Sc3ccccc32)CC1	9%	3%
COCC(=O)N1CCC2(CCN(Cc3cc(C(F)(F)F)cc(C(F)(F)F)c3)CC2)CC1	-65%	-25%
O=C(Nc1ccc(/C=C/c2ccc(NC(=O)c3cc(S(=O)(=O)O)c4cccnc4c3O)cc2S(=O)(=O)O)c(S(=O)(=O)O)c1)c1cc(S(=O)(=O)O)c2cccnc2c1O	?	22µM*
CC[C@H]1OC(=O)[C@H](C)[C@@H](O[C@H]2C[C@@](C)(OC)[C@@H](O)[C@H](C)O2)[C@H](C)[C@@H](O[C@@H]2O[C@H](C)C[C@H](N(C)C)[C@H]2O)[C@](C)(O)C[C@H](C)C(=NOCOCCOC)[C@H](C)[C@@H](O)[C@]1(C)O	8%	14%
COc1ccc(-n2c(=O)c(-c3ccc(Cl)cc3)nc3cnc(N(C)C)nc32)cc1	100µM*	13%
CN(Cc1ccco1)c1nc(-c2ccoc2)nc2ccccc12	?	25µM*
NCCC[C@H](N)C(=O)O	6%	4%
CCCCCCC(=O)O[C@H]1CC[C@H]2[C@@H]3CCc4cc(O)ccc4[C@H]3CC[C@]12C	-111%	-19%
CCOC(=O)C1=C(COCCN)NC(C)=C(C(=O)OC)C1c1ccccc1Cl (stereo unspecified)	1%	-4%
CN(Cc1ccco1)c1nc(-c2ccccc2Cl)nc2ccccc12	100µM*	-30%
COc1ccc(C(=O)N2CCC3(CCCN(c4ccncc4)C3)CC2)cc1	6%	-25%
CCOC(=O)C1=C(C)NC(C)=C(C(=O)OCC)C1c1c(F)c(F)c(F)c(F)c1F	-23%	35µM*
Cc1cnc(C)c(-c2ccc(F)c3c2OC(CNC(=O)/C=C/c2cccs2)C3)n1 (stereo unspecified)	-23%	-17%
COC(=O)c1c(OC)cc2c(c1C)Oc1c(Cl)c(O)c(Cl)c(C)c1C(=O)O2	-78%	4.5µM*
Cc1ccccc1-c1ccc2ncnc(N(C)Cc3ccco3)c2c1	100µM*	20µM*
COc1ncc2nc(-c3cccs3)c(=O)n(Cc3cccs3)c2n1	?	-18%
CC1(C)CCC2=C(O1)c1ccccc1C(=O)C2=O	-7%	28µM*!
O=C(NCc1nnc2n1CCN(Cc1cccc(Cl)c1)CC2)c1cccc(F)c1	5%	-39%
CC(C)=CCc1c(O)cc(C)oc1=O	-12%	0%
Cc1nc2ccccc2nc1/C=C/c1ccc(N(C)C)cc1	-53%	?
C[C@]12CC[C@@H]3c4ccc(O)cc4CC[C@H]3[C@@H]1CC[C@@H]2OC(=O)CCC1CCCC1	?	-6%
CCc1ccc2c(c1)N(CC(C)CN(C)C)c1ccccc1S2 (stereo unspecified)	-30%	-19%
COc1ccc(CNc2ccnc(-c3ccc4c(c3)OCO4)n2)c(OC)c1	15%	-24%
O=c1oc2c(O)c(O)cc3c(=O)oc4c(O)c(O)cc1c4c23	79µM*!	i
OCC(S)CS (stereo unspecified)	12%	-16%
COc1cccc(CN2CCCC(c3nc(-c4ccncc4)ncc3-c3ccccc3)C2)c1O (stereo unspecified)	8%	-27%
C[C@@H](O)[C@H]1C(=O)N2C(C(=O)[O-])=C(SC3Cn4cnc[n+]4C3)[C@H](C)[C@H]12 (stereo partly specified)	-1%	1%
